Laboratory results reported in PubChem BioAssay (EPA / NIEHS).
“And” between values parts separate entries of the source, which are not always exact repeats. Identical values can stand only once. Inconclusive results are not listed. Some structures have more than one record in an assay (separate samples or runs), and their calls can disagree. The source made the active and inactive calls. Rule for the calls, unless noted: active = hit-call score of the fitted dose curve at least 0.9, where 1 is the maximum; inconclusive = response in the unintended direction; inactive = score below 0.9.

What was measured:
[1] = CCTE_Shafer_MEA_dev_LDH: CCTE's Lactate Dehydrogenase Assay for Cytotoxicity in the Neural Network Formation Assay, Shafer Lab (AID 2284068);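 note: exposure for twelve days from plating with re-dosing on DIV 5 and 9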
In short: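 Developing rat cortical networks on MEA plates are exposed to compound for 12 days from plating. LDH activity is measured spectrophotometrically, with DMSO as baseline.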

[2] = UKN5_HCS_SBAD2_neurite_outgrowth: University of Konstanz (UKN) Leist Lab Neurite Outgrowth Assay in human iPSC-derived immature Dorsal Root Ganglia Neurons (UKN5) (AID 2284070; active = hit-call score of the fitted dose curve at least 0.9, where 1 is the maximum; inactive = score below 0.9); details: actives raise or lower the signal
In short: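 SBAD2 iPSC-derived immature peripheral neurons on Matrigel, 100.000 cells/cm2, medium with CHIR99021 (1.5 uM), SU5402 (5 uM), DAPT (5 uM); compound added 1 h post-seeding for 24 h. Calcein-AM neurite area by high-content imaging; Hoechst H-33342 viability; bidirectional fit vs DMSO.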

[3] = CCTE_Shafer_MEA_dev_AB: CCTE's Alamar Blue Assay for Cytotoxicity in the Neural Network Formation Assay, Shafer Lab (AID 2284083);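 note: resazurin reduction fluorescence as viability of cultured neurons; twelve days of exposure from plating with re-dosing on DIV 5 and 9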
In short: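 Cytotoxicity companion to the developmental MEA: primary rat cortical neurons, 12-day exposure starting day 0, compound refreshed DIV 5 and 9; resazurin fluorescence, fitted against DMSO vehicle.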

[4] = CCTE_Shafer_MEA_dev_mutual_information_norm: CCTE's Neural Network Formation Assay for Mutual Information Normalization, Shafer Lab (AID 2284091; active = hit-call score of the fitted dose curve at least 0.9, where 1 is the maximum; inactive = score below 0.9;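 for AC50: mutual information between electrodes summarised as area under curve across four recording days; potency is for a decrease in mutual information relative to DMSO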)
In short: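 Rat cortical cultures, 48-well MEA, continuous exposure DIV 0–12 with full media/compound change DIV 5 and 9. Readout: inter-electrode mutual information, AxIS adaptive spike detection; AUC across DIV 5/7/9/12 recordings; DMSO baseline, negative fitting direction.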

[5] = CCTE_Shafer_MEA_dev_correlation_coefficient_mean: CCTE's Neural Network Formation Assay for Mean Correlation Coefficient, Shafer Lab (AID 2284093; active = hit-call score of the fitted dose curve at least 0.9, where 1 is the maximum; inactive = score below 0.9;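 for AC50: well mean pairwise spike train correlation integrated as AUC over recording days 5 to 12; potency fitted for loss of correlation relative to DMSO vehicle wells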)
In short: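 Extracellular firing from rat cortical networks on 48-well MEAs, DMSO-referenced, negative fitting direction. Compound present from plating to DIV12; mean pairwise correlation per well integrated over DIV5–12 recordings by trapezoidal AUC.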

[6] = UKN2_HCS_IMR90_neural_migration: University of Konstanz (UKN) Leist Lab Neural Crest Cell Migration Assay in human induced IMR90 Pluripotent Stem Cells (UKN2) (AID 2284204; active = hit-call score of the fitted dose curve at least 0.9, where 1 is the maximum; inactive = score below 0.9); details: actives raise or lower the signal
In short: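 iPSC-derived IMR90 neural crest cells on PLO/laminin/fibronectin were seeded around silicone stoppers; after stopper removal, migration in N2-S medium with EGF and FGF ran 24 h before 24 h chemical exposure. Calcein-AM/Hoechst high-content imaging; bidirectional fit versus DMSO.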

[7] = UKN4_HCS_LUHMES_neurite_outgrowth: University of Konstanz (UKN) Leist Lab Neurite Outgrowth Assay in human LUHMES cells (UKN4) (AID 2284206; active = hit-call score of the fitted dose curve at least 0.9, where 1 is the maximum; inactive = score below 0.9); details: actives raise or lower the signal
In short: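 Human LUHMES neuronal precursors, differentiated 2 days then replated without cAMP and GDNF, exposed to compounds for 24 h. Neurite area imaged by high-content microscopy after calcein-AM live staining; Hoechst H-33342 for viability; bidirectional fit versus DMSO.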

[8] = IUF_NPC1b_proliferation_BrdU_72hr: Leibniz Research Institute for Environmental Medicine (IUF) 72-hour Neural Progenitor Cell Bromodeoxyuridine (BrdU) Proliferation Assay (NPC1b) (AID 2284207; active = hit-call score of the fitted dose curve at least 0.9, where 1 is the maximum; inactive = score below 0.9)
In short: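 hNPC spheres (primary, GW 16-19 fetal cortex), single sphere/well, EGF+FGF medium; 72 h compound, no renewal; BrdU pulse last 16 h; luminescent ELISA; activity vs DMSO baseline; growth-factor withdrawal as positive control.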

[9] = CCTE_Shafer_MEA_acute_AB: CCTE's Alamar Blue Assay for Cytotoxicity in the Neural Acute Assay, Shafer Lab (AID 2284069);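 note: active compounds lower the viability signal compared with DMSO wells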
In short: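 Cytotoxicity endpoint for acute MEA exposures of primary rat cortical neurons on day 13 or 15. Resazurin reduction is read fluorescently at 544/590 nm, with DMSO as the negative-control baseline.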

[10] = CCTE_Shafer_MEA_acute_LDH: CCTE's Lactate Dehydrogenase Assay for Cytotoxicity in the Neural Acute Assay, Shafer Lab (AID 2284086);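 note: active means LDH release rises above DMSO vehicle level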
In short: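 Medium from rat cortical neuron MEA cultures sampled right after the 40 min compound-exposure recording; released LDH measured by absorbance at 490 nm. Analyzed as signal gain relative to DMSO.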

Measured: AC50

S=C([S-])NCCNC(=S)[S-].[Mn+2]
active: [2] 4.28 µM | [6] 14.2 µM | [7] 2.16 µM
not listed: [9] | [10]
inactive: all other assays above

COCCO
inactive: [1] | [4] | [5]

OB(O)O
inactive: [9] | [3] | [10] | [4] | [5]

CC1(C)C(C=C(Cl)Cl)C1C(=O)OCc1cccc(Oc2ccccc2)c1 (stereo not drawn)
inactive: [10]
active: [1] 22.6 µM and 9.58 µM | [3] 26.4 µM and 14.7 µM | [4] 15 µM and 5.01 µM | [5] 15 µM and 5.33 µM

Oc1ccc(C(c2ccc(O)cc2)C(Cl)(Cl)Cl)cc1
inactive: [1] | [3] | [10] | [4] | [5]

CCCCC(CC)CN1C(=O)C2C3C=CC(C3)C2C1=O (stereo not drawn)
inactive: [1] | [9] | [3] | [10] | [4] | [5]

CCCN(CCC)C(=O)SCC
inactive: [1] | [3] | [4] | [5] | [6] | [8]

CCN(CC)C(=O)c1cccc(C)c1
inactive: [4] | [5] | [6]
active: [8] 92.7 µM

CSC(=O)c1cccc2nnsc12
active: [8] 0.796 µM
inactive: [3] | [10] | [4] | [5]

CC(C)(c1ccc(O)cc1)c1ccc(O)cc1
inactive: [1] | [9] | [10] | [4] | [5]
active: [4] 1.95 µM | [8] 4.92 µM

O=C(O)c1ccccc1
inactive: [1] | [9] | [10] | [4] | [5] | [8]

O=C(c1ccc(O)cc1O)c1ccc(O)cc1O
inactive: [9] | [10]

CC(C)CCCCCCc1ccc(O)cc1
inactive: [9] | [10]

O=C(Nc1ccc([N+](=O)[O-])cc1Cl)c1cc(Cl)ccc1O
inactive: [9] | [10]

S=C(S)NCCNC(=S)S.[Mn+2].[S-]C([S-])=NCCN=C([S-])[S-].[Zn+2]
inactive: [1] | [3] | [4] | [5] | [8]
active: [2] 15 µM

C#CCOC(=O)[C@@H](C)Oc1ccc(Oc2ncc(Cl)cc2F)cc1
active: [3] 10.1 nM
not listed: [2] | [7] | [10]
inactive: all other assays above

CC(C)(C)[C@@H](O)[C@@H](Cc1ccc(Cl)cc1)n1cncn1
inactive: [9] | [10]

C=CCOC(Cn1ccnc1)c1ccc(Cl)cc1Cl (stereo not drawn)
inactive: [9] | [10]

COC(=O)c1ccccc1C(=O)O
inactive: [9]

CCNc1nc(N)nc(Cl)n1
inactive: [9] | [10]

CCCN(CCC)c1c([N+](=O)[O-])cc(C(F)(F)F)c(N)c1[N+](=O)[O-]
inactive: [10]

Cc1nn(C)c(Oc2ccccc2)c1C=NOCc1ccc(C(=O)OC(C)(C)C)cc1
inactive: [9] | [10]
active: [1] 2 nM | [3] 9.23 nM | [4] 0.00128 µM | [5] 2.29 nM | [6] 6.55 µM | [8] 5.15 µM

N#CSCSc1nc2ccccc2s1
inactive: [9] | [10]

CCCCOCCOCCOCc1cc2c(cc1CCC)OCO2
inactive: [3] | [4] | [5]
active: [1] 15300 nM

O=C(c1ccccc1)C1CCCCC1
inactive: [9] | [10]
